Reference: PubChem BioAssay AID1259418 (Broad Institute, 2018)
Screen size: about 3,400 compounds; about 840 (25%) were called active. Another 11% or so got no clear call; they are omitted. Not all results are given here. Measured potencies and affinities stand elsewhere. A number with no mark means an inactive call.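 Rule for the calls: active = fitted half-maximal concentration of signal decrease at or below twice the sample's top tested concentration; inconclusive = flat curve between -70 and -30 percent, or poor fit; inactive = flat within 30 percent, signal rise, or potency above limit.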

Experiment: inhibitors of Toxoplasma growth in IFN-γ-primed HeLa – cell-based, ME49Luc, luciferase, 72 h, dose response (AID 1259418)
Details: T. gondii ME49Luc in IFN-y HeLa, stronger effect = lower value, -100% = high-dose IFN-γ control wells; at 19.5 µM unless noted

SMILES | max activity
COc1ccccc1-c1nc(C)c(-c2ccc(SCc3ccc(C)cc3)nn2)s1 | -14.3%
COc1ccc(C(=O)N2CCC[C@@H]2C(=O)NCCc2csc(-c3ccccc3)n2)cc1 | -13.9%
CCc1ccc(S(=O)(=O)N2CCc3nc(-c4ccc(OC)cc4)sc3C2)cc1 | 9.57%
CCOc1ccc(CC(=O)N2CCC3(CC2)Nc2ccc(C)c(C)c2-n2cccc23)cc1OCC | -7.59% [at 0.35 µM]
CCC(CC)C(=O)N1CCC(C(=O)NCCc2csc(-c3ccccc3)n2)CC1 | 5.84% [at 5 µM]
COc1ccc(C(=O)Nc2ccc3c(c2)CCC(=O)N3C)c(C)c1 | 42.4%
COc1cccc(C#Cc2ccc([C@H]3[C@@H](C#N)N(C(=O)c4ccccn4)[C@@H]3CO)cc2)c1 | 11.2% [at 10 µM]
N#C[C@H]1[C@H](c2ccc(C#Cc3ccccc3F)cc2)[C@@H](CO)N1C(=O)c1cccnc1 | -13.1% [at 2.35 µM]
CCOC(=O)C1CCC(CNC(=O)Nc2ccc(-c3nc(-c4ccccc4)co3)cc2)CC1 (stereo not drawn) | -11.7% [at 5 µM]
N#CCSC1=Nc2ccccc2C2=NC(CC(=O)NCc3ccc(F)cc3)C(=O)N12 (stereo not drawn) | 44.3%
COc1ccc(CNC2=NCCNC23CCN(S(=O)(=O)c2ccc4c(c2)CCCC4)CC3)cc1 | -31.9%
O=S(=O)(c1ccc2c(c1)CCCC2)N1CCC2(CC1)NCCN=C2NCc1cc(F)cc(F)c1 | 16.7%
Cc1cccc(CNC2=NCCNC23CCN(S(=O)(=O)c2ccc4c(c2)CCCC4)CC3)c1 | 20.3% [at 10 µM]
Cc1nc(-c2ccc(F)cc2)sc1-c1ccc(SCc2cccc3ccccc23)nn1 | -8.89% [at 10 µM]
COc1ccccc1-c1nc(C)c(-c2ccc(SCc3cc(C)ccc3C)nn2)s1 | -11.2% [at 0.35 µM]
Cc1ccc(-c2coc(-c3ccc(NC(=O)C4CCCCC4)cc3)n2)c(C)c1 | -13.8%
Cc1oc(-c2cccc(Cl)c2)nc1Cn1nnc(-c2nc(-c3ccncc3)no2)c1C | -5.43% [at 1.35 µM]
COc1ccc(-c2nc(Nc3cccc(SC)c3)c3ccccc3n2)cc1 | 8.11% [at 0.35 µM]
COC(=O)c1ccc(NC(=O)Nc2ccc(-c3nc(-c4cc(C)ccc4C)co3)cc2)cc1 | -6.97% [at 0.68 µM]
COc1ccc2c(c1)NC1(CCN(C(=O)Cc3ccc(F)cc3)CC1)c1cccn1-2 | 12.9% [at 0.35 µM]
CCn1cc(NC(=O)c2cccc(CN3C[C@@H](C)O[C@@H](C)C3)c2)nn1 | 30.6%
CC(C)CN(C[C@@H](O)[C@H](Cc1ccccc1)NC(=O)O[C@H]1CO[C@H]2OCC[C@H]21)S(=O)(=O)c1ccc(N)cc1 | 7.57%
CCc1nc(OCC(=O)Nc2cccc(OC)c2)c2ccccc2n1 | 13.8% [at 0.16 µM]
O=C(CCCCCn1c(=S)[nH]c2cc3c(cc2c1=O)OCO3)N1CCC(O)(c2cccc(C(F)(F)F)c2)CC1 | -29.1% [at 10 µM]
Cc1cccc(C2=NC3(CCN(C(=O)c4ccc(C(C)(C)C)cc4)CC3)NC2=O)c1 | 16.7% [at 2.6 µM]

SMILES | max activity
O=C(c1ccc2c(=O)n(CCC3=CCCCC3)c(=S)[nH]c2c1)N1CCC(O)(c2cccc(C(F)(F)F)c2)CC1 | -24.9% [at 10 µM]
CCCn1c(=S)[nH]c2cc(C(=O)N3CCC(O)(c4cccc(C(F)(F)F)c4)CC3)ccc2c1=O | 18.8% [at 0.16 µM]
COc1ccccc1-c1nc(Cn2nnc(-c3nc(-c4ccccn4)no3)c2C)c(C)o1 | 50.4%
C=CCN1C(=O)CC[C@H]2[C@@H]1CCN2S(=O)(=O)CC | 48.3%
Cc1ccc(CSc2ccc(-c3sc(-c4ccc(F)cc4)nc3C)nn2)cc1 | 12.3% [at 0.16 µM]
Cc1cc(C)c2c(=O)n(Cc3nc(-c4ccc(C(C)C)cc4)oc3C)c(=O)n(-c3ccccc3)c2n1 | -13.2% [at 5 µM]
CCCN1CCc2nc(SCc3nc(-c4cccc(Cl)c4)oc3C)[nH]c(=O)c2C1 | 10.2% [at 0.68 µM]
COCC1COCCC12CCN(C(=O)c1ccc(C)nc1)CC2 (stereo not drawn) | 18.7%
Cc1ccc(NC(=O)N2CCc3nc(-c4ccccc4)sc3C2)cc1C | -7.49% [at 2.6 µM]
Cc1cccc(-c2nc(Cn3nnc(-c4nc(-c5cccc(C(F)(F)F)c5)no4)c3C)c(C)o2)c1 | 8.75% [at 1.35 µM]
O=C(Nc1ccc(-c2nc(-c3ccccc3)co2)cc1)Nc1ccc2c(c1)OCO2 | 19.1% [at 0.16 µM]
Cc1ccccc1NC(=O)CN1CCC2(CC1)N=C(c1ccc(Cl)cc1)C(=O)N2 | -13.7% [at 1.35 µM]
COc1ccc(-c2nc(N3CCN(c4ccc(F)cc4)CC3)c3ccccc3n2)cc1 | 13.7% [at 10 µM]
COc1ccc(-n2ncc3c(NC4CCCCCCCCCCC4)ncnc32)cc1 | 21.4% [at 1.35 µM]
O=C(NCCc1c[nH]c2ccccc12)C1CCN(c2ncnc3c2oc2ccccc23)CC1 | 11.9% [at 0.68 µM]
CCn1nnc2c(NCCSc3c[nH]c4ccccc34)ncnc21 | -13.5% [at 0.68 µM]
Cc1cccc(-c2nc(CSc3nc4c(c(=O)[nH]3)CN(Cc3ccc(Cl)cc3)CC4)c(C)o2)c1 | 23.2% [at 0.16 µM]
O=S(=O)(c1ccc(Cl)s1)N1CCC2(CC1)NCCN=C2NC1CCCC1 | 13.4%
CCc1ccc(S(=O)(=O)N2CCC3(CC2)NCCN=C3NCc2ccccc2OC)cc1 | 11.2% [at 0.16 µM]
O=S(=O)(c1cccs1)N1CCC2(CC1)NCCN=C2NCc1ccccc1F | -35.7%
COc1ccccc1CNC1=NCCNC12CCN(S(=O)(=O)c1cccs1)CC2 | -16.5% [at 0.68 µM]
COC[C@H]1CN(CC2CC2)C[C@@]12CCN(CCc1ccccc1)C2 | 24%
CCCN1CCc2nc(SCc3nc(-c4ccc(OC)cc4OC)oc3C)[nH]c(=O)c2C1 | 66.7%
COc1ccc(-c2nc(Nc3ccc(C)c(C)c3)c3ccccc3n2)cc1 | 21.6% [at 0.16 µM]
CC1(C)C2CCC1(CS(=O)(=O)O)C(=O)/C2=C\c1ccc(/C=C2/C(=O)C3(CS(=O)(=O)O)CCC2C3(C)C)cc1 | 14.9%

SMILES | max activity
CCn1c(C2CCCN(C(=O)CCN3CCCCCC3=O)C2)nn(C)c1=O (stereo not drawn) | 20.9%
CN1C(=O)CCc2cc(NC(=O)c3ccnn3C)ccc21 | 26.8%
Cc1cc2cc(CNc3ncnc4c3nnn4C)ccc2[nH]1 | 9.49% [at 10 µM]
COc1ccc(C)cc1NC(=O)Nc1ccc(-c2nc(-c3cccc(Br)c3)co2)cc1 | -11.7% [at 0.35 µM]
CC1CCCCN1CCNS(=O)(=O)c1cc(-c2nc(C(C)(C)C)cs2)cs1 (stereo not drawn) | -20.5%
COc1ccc(-c2nc(N3CCC(Cc4ccccc4)CC3)c3ccccc3n2)cc1 | 16.4%
Cc1ccc(-c2coc(-c3ccc(NC(=O)Cc4cccs4)cc3)n2)cc1 | -53.8% [at 0.68 µM]
COc1cccc(CNC2=NCCNC23CCN(S(=O)(=O)c2ccc(C(C)C)cc2)CC3)c1 | -13.5% [at 0.35 µM]
Cc1nc(CCNC(=O)[C@H]2CCCN2S(=O)(=O)c2ccc(C(C)(C)C)cc2)cs1 | 7.93% [at 5 µM]
CCCCC(=O)N1CCC(C(=O)NCCc2csc(-c3ccccc3)n2)CC1 | 6.78% [at 2.6 µM]
CCc1nc(OCC(=O)Nc2ccc3c(c2)OCO3)c2ccccc2n1 | 23.2% [at 10 µM]
CCOC(=O)C1CCCN(S(=O)(=O)c2cc(-c3nc(C)c(C)s3)sc2C)C1 (stereo not drawn) | 14.9% [at 0.16 µM]
COc1ccc2c(c1)NC1(CCN(C(=O)c3ccc(C(C)(C)C)cc3)CC1)c1cccn1-2 | -6.3% [at 0.35 µM]
CN1C(=O)CCc2cc(NC(=O)C3CCCO3)ccc21 (stereo not drawn) | 17.1%
COc1cccc(-c2nc(CN(c3ccc(C)cc3)S(=O)(=O)c3cccs3)c(C)o2)c1OC | 2.85%
CCOc1ccc(N(Cc2nc(-c3ccccc3OCC)oc2C)S(=O)(=O)c2cccs2)cc1 | 8.57% [at 10 µM]
COc1ccc(N(Cc2nc(-c3ccccc3)oc2C)S(=O)(=O)c2cccs2)cc1 | 14.6%
COc1ccccc1-c1nc(Cn2nnc(-c3nc(-c4ccc(SC)cc4)no3)c2C)c(C)o1 | 10.9% [at 0.16 µM]
CCOc1ccc(NC(=O)Nc2ccc(-c3nc(-c4cc(C)ccc4C)co3)cc2)cc1 | -9.48% [at 1.35 µM]
CC(C)n1c(C(=O)Nc2cccc(F)c2)nc2c1CCN(Cc1ccccc1)C2 | 12.5%
CCN1Cc2c(C(=O)Nc3ccc(C)cc3)ncn2-c2ccccc2S1(=O)=O | 5.65%
CN1[C@H](CO)[C@@H]2c3ccccc3N(C(=O)C3CCCCC3)C[C@@H]21 | 65.5%
COc1ccc(CC(=O)N2CCC3(CC2)Nc2ccc(C)c(C)c2-n2cccc23)cc1OC | 11.1% [at 0.68 µM]
